Data on eight molecules can be found in PubChem BioAssay (NCATS).

Test [1] is described as follows: Cell Viability - SK-N-SH (AID 435).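 Note: potency is the fitted concentration of half-maximal effect; compound exposure lasted 40 h at 37 °C.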 To be noted: SK-N-SH neuroblastoma cell viability qHTS. An outline of the steps:
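CellTiter-Glo ATP luminescence, 20 min RT read; cells pre-plated 5 hr, compound 40 hr at 37 °C, 1500 cells/well, complete medium. Normalized DMSO = 0, 100 uM tamoxifen = 100% inhibition; Hill-fit AC50.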
A general note: In qHTS, concentration-response curves come from the screen itself.

Test [2] can be described thus: Cell Viability - H-4-II-E (AID 543; active = well fitted curve in the direction sought with a large enough effect; an effect the other way counts as inactive or inconclusive;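 note: cells exposed to compound for 40 hours; nearly all actives have a fitted effect of over 35% in size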; note: potency is the fitted concentration of half-maximal effect). To be noted: H-4-II-E rat hepatoma viability; series mostly up to 92.2 µM. An outline of the steps:
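Here, cytotoxicity is measured in the rat hepatoma line H-4-II-E as loss of intracellular ATP after 40 hr compound treatment, detected by luciferase luminescence.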

Test [3] deals with Glucocorticoid receptor (Homo sapiens) (UniProt P04150). The test can be described thus: qHTS assay for small molecule agonists of glucocorticoid receptor signaling (AID 588532; active = well fitted curve in the direction sought with a large enough effect in the signal ratio, with a control signal flat; the % refers to the signal ratio;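 note: 100% = dexamethasone at 0.1 µM and 0% = DMSO only wells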). The note with it: HeLa MMTV-bla, beta-lactamase ratio, agonist, 18 h; stronger effect = higher value; percent of dexamethasone control, DMSO zero. The method, boiled down:
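Cells were plated and rested 3-5 h at 37 C, compounds were added in titration and incubated 18 h, then CCF4 substrate was loaded for 2 h at RT before reading blue/green fluorescence. EC50 came from Hill-equation fitting.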

Test [4] addresses Peroxisome proliferator-activated receptor gamma (Homo sapiens) (UniProt P37231). The test can be described thus: qHTS assay for small molecule antagonists of peroxisome proliferator-activated receptor gamma signaling (AID 588537; active = well fitted inhibition curve with a large enough effect in the signal ratio, with a control signal flat, not every such curve was filed as active; the % refers to the signal ratio;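 note: reporter cells co-stimulated with 50 nM rosiglitazone agonist during compound treatment; % of control where 0% means no effect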). To be noted: HEK293 PPARg-UAS-bla, beta-lactamase ratio, antagonist mode; series mostly up to 76.8 µM. An outline of the steps: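 Step one: plate 3000 HEK293 UAS-bla cells per well in medium with 1% stripped serum and hold 6-6.5 h at 37 C. Step two: add compound and 50 nM agonist for 16 h. Step three: CCF4 loading, fluorescence read.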

Test [5] concerns the target Vitamin D3 receptor (Homo sapiens) (UniProt P11473). The test can be described thus: qHTS assay for small molecule antagonists of vitamin D receptor signaling (AID 588541).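 Note: receptor activated by calcitriol during compound treatment; % is set by controls: 0 for no effect and ±100 for the full control effect.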 The note with it: HEK293T VDR-UAS-bla, beta-lactamase ratio, antagonist mode; series mostly up to 76.7 µM. An outline of the steps: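 VDR-UAS-bla HEK293T cells in 2% charcoal-stripped FBS were stimulated with 1-alpha,25-dihydroxyvitamin D3 (3 nM final) plus compound for 16 h at 37 C. The beta-lactamase CCF4 readout was normalized to 50 nM agonist and DMSO, and Hill fits gave IC50.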

Test [6] deals with Thyroid hormone receptor beta (Homo sapiens) (UniProt P10828). The test can be described thus: qHTS assay for small molecule antagonists of thyroid hormone receptor beta signaling (AID 588547; active = well fitted inhibition curve with a large enough effect in the signal ratio, with a control signal flat, not every such curve was filed as active; the % refers to the signal ratio;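 note: cells stimulated with 0.4 nM T3 agonist during compound exposure; % is set by controls: 0 for no effect and ±100 for the full control effect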). The note with it: TR-UAS-bla HEK293, beta-lactamase ratio, antagonist mode, 18 h. The method, boiled down:
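TR-UAS-bla GripTite HEK293 cells in 2% charcoal/dextran FBS medium; compounds 0.59 nM to 92 uM with T3 at 0.4nM final, 18 h at 37 C. Beta-lactamase read by CCF4 fluorescence (460/530 nm); Hill fits gave IC50 and efficacy.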

A short description of test [7]: qHTS assay for small molecule agonists of the antioxidant response element (ARE) signaling pathway (AID 651741; active = well fitted activation curve with a large enough effect in the signal ratio; the % refers to the signal ratio; note: potency is the fitted concentration of half-maximal effect; for activation: % of control where 0% means no effect). To be noted: HepG2 ARE-bla reporter, beta-lactamase FRET ratio, 16 h; series mostly up to 96 µM. An outline of the steps:
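HepG2 ARE-bla cells plated at 2,000 cells/well and incubated 5 h at 37 C/5% CO2 received 23 nL compound in DMSO. After 16 h at 37 C, LiveBLAzer B/G FRET substrate was applied for 2 h at room temperature and fluorescence read.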

Test [8] in a line: qHTS assay for small molecule disruptors of the mitochondrial membrane potential - 1 hr assay (AID 651754). Note: nearly all actives have a fitted effect of over 35% in size. Note: potency is the fitted concentration of half-maximal effect. The note with it: series mostly up to 92.2 µM. The method, boiled down: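 Steps: seed HepG2 cells and let attach overnight; pin-transfer compound or vehicle; incubate 1 hr at 37C; add Mito-MPS dye for 30 min; read two-channel fluorescence for monomer and aggregate forms.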

Test [9] can be described thus: qHTS assay for small molecule disruptors of the mitochondrial membrane potential - 5 hr assay (AID 651755). Note: % is set by controls: 0 for no effect and ±100 for the full control effect; nearly all actives have a fitted effect of over 40% in size. To be noted: JC-1-type ratio dye; series mostly up to 92.2 µM. An outline of the steps:
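HepG2 cells (2,000/well), attached overnight, exposed to compound 5 hr at 37C, then Mito-MPS dye 30 min. Fluorescence read for monomers (490/535 nm) and aggregates (540/590 nm).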

Test [10] has as its target Nuclear receptor ROR-gamma (Homo sapiens) (UniProt P51449). The test can be described thus: qHTS assay for small molecule antagonists of the retinoid-related orphan receptor gamma (ROR-gamma) signaling pathway (AID 651802; active = well fitted curve in the direction sought with a large enough effect; an effect the other way counts as inactive or inconclusive;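 note: CHO cells with doxycycline-induced ROR-gamma expression; luciferase reporter luminescence driven by ROR response element; % is set by controls: 0 for no effect and ±100 for the full control effect; nearly all actives have a fitted effect of over 60% in size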). The note with it: ROR-gamma antagonist cell reporter assay; series mostly up to 92.2 µM. The method, boiled down:
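Antagonism is scored as a fall in luminescence from a RORE-luciferase reporter in CHO cells expressing ROR under a TET-inducible promoter, measured 16hr after doxycycline induction in the presence of compound.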

Test [11] can be described thus: qHTS assay for small molecule agonists of the antioxidant response element (ARE) signaling pathway measured by Nrf2-dependant transcriptional activity (AID 720636; active = well fitted curve in the direction sought with a large enough effect in the repeat runs; an effect the other way counts as inactive or inconclusive; note: % of control where 0% means no effect). The note with it: ARE-luc HepG2, Nrf2 luciferase reporter, 16 h; series mostly up to 92.4 µM. An outline of the steps: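 Attachment 6 hr at 37 C, then compound versus DMSO vehicle for 16 hr in ARE-luc HepG2 cells (1% dialyzed FBS); luminescence recorded 30 min after ONE-Glo addition at room temperature.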

Test [12] can be described thus: Cell Viability - NIH 3T3 (AID 541; active = well fitted curve in the direction sought with a large enough effect; an effect the other way counts as inactive or inconclusive;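 note: cells exposed to compound for 40 hours; nearly all actives have a fitted effect of over 25% in size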; note: potency is the fitted concentration of half-maximal effect;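 for activity change, negative = cytotoxicity: plate controls were DMSO alone for no effect and tamoxifen positive control for full effect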). To be noted: NIH 3T3 cell viability, qHTS; activity change, negative = cytotoxicity: at 92.2 µM (top of the series). The method, boiled down: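 AC50 values reflect concentration-dependent loss of intracellular ATP in NIH 3T3 cells after 40 hr treatment in complete culture medium, quantified by luciferase-based luminescence.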
Test [13] can be described thus: MultiTox-Fluor Cytotoxicity Assay - LYMP1-001 - Live Cells (AID 947; active = well fitted curve in the direction sought with a large enough effect; an effect the other way counts as inactive or inconclusive;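 note: 0% = DMSO only and full inhibition = tetraoctylammonium bromide control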). To be noted: LYMP1-001 lymphoblastoid cells, live-cell protease fluorescence viability; series mostly up to 92.2 µM.
Test [14] has as its target Estrogen receptor (Homo sapiens) (UniProt P03372). The test can be described thus: qHTS assay for small molecule antagonists of estrogen receptor alpha signaling (AID 588513; active = well fitted curve in the direction sought with a large enough effect in the signal ratio, with a control signal flat, not every such curve was filed as active; the % refers to the signal ratio; note: % is set by controls: 0 for no effect and ±100 for the full control effect). To be noted: ER-alpha-UAS-bla HEK293, beta-lactamase ratio, antagonist mode; series mostly up to 76.9 µM. The method, boiled down:
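Beta-lactamase reporter, antagonist mode, HEK 293 GripTite cells; 0.5nM E2 stimulus, 18 h, 37 C; CCF4 dye 2 h RT; fluorescence. IC50 and efficacy from Hill fits, normalized to E2 and DMSO.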

Test [15] shares this target. The test can be described thus: qHTS assay for small molecule agonists of estrogen receptor alpha signaling (AID 588514).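 Note: 0% = vehicle only and 100% = reference agonist; nearly all actives have a fitted effect of over 70% in size.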 To be noted: ER-alpha-UAS-bla HEK293, beta-lactamase ratio, 18 h; series mostly up to 76.8 µM. The method, boiled down: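 Reporter-gene assay. […] controls beta-lactamase in HEK 293 GripTite cells; after 18 hrs with compound, CCF4 substrate is added for 2 hrs and fluorescence is read.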

Test [16] addresses Glucocorticoid receptor (Homo sapiens) (UniProt P04150). The test can be described thus: qHTS assay for small molecule antagonists of glucocorticoid receptor signaling (AID 588533; active = well fitted inhibition curve with a large enough effect in the signal ratio, with a control signal flat, not every such curve was filed as active; the % refers to the signal ratio; note: % is set by controls: 0 for no effect and ±100 for the full control effect). To be noted: HeLa MMTV-bla, GRE beta-lactamase ratio, antagonist mode, 18 h; series mostly up to 76.8 µM. The method, boiled down: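 Antagonist-mode qHTS: compound titrations added to GRE-bla HeLa cells, then dexamethasone 2 nM final; 18 h, 37 C. CCF4 FRET fluorescence normalized to dexamethasone and DMSO; IC50 from Hill fit.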

In test [17] the target is Peroxisome proliferator-activated receptor delta (Homo sapiens) (UniProt Q03181). The test can be described thus: qHTS assay for small molecule agonists of peroxisome proliferator-activated receptor delta signaling (AID 588534).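 Note: 0% = DMSO basal wells and 100% = positive control agonist at 10 µM.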 The note with it: HEK293T PPARdelta-UAS-bla, beta-lactamase ratio, 18 h; series mostly up to 76.7 µM. An outline of the steps:
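Reporter cells were plated and held 5 hrs at 37 C before compounds were added. After 18 hrs at 37 C, CCF4 dye was loaded for 2 hrs at RT and fluorescence measured.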

Test [18] can be described thus: qHTS assay for small molecule activators of the nuclear factor-kappa B (NF-kB) signaling pathway (AID 651749; active = well fitted activation curve with a large enough effect in the signal ratio; the % refers to the signal ratio; note: % of control where 0% means no effect). The note with it: NF-kB-bla ME-180 cells, beta-lactamase FRET ratio, 16 h; stronger effect = higher value. An outline of the steps:
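Incubation lasted 16 hr at 37C in 5% CO2 after 23 nL compound addition to ME-180 NF-kB-bla cells. Activation appears as beta-lactamase-mediated FRET loss.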

Test [19] is described as follows: qHTS assay for small molecule antagonists of peroxisome proliferator-activated receptor delta signaling (AID 588535; active = well fitted inhibition curve with a large enough effect in the signal ratio, with a control signal flat, not every such curve was filed as active; the % refers to the signal ratio;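 for max response: cells co-treated with a PPAR-delta agonist as stimulator during compound exposure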). To be noted: HEK293T PPARd-UAS-bla, beta-lactamase FRET ratio, 18 h; 460 nm channel. An outline of the steps:
(§1)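 Cells were seeded at 4000 per well in assay medium containing 2% charcoal/dextran FBS and held 5 hrs at 37 C. Compounds were then added for 18 hrs. CCF4 substrate was applied for 2 hrs at room temperature before fluorescence reading.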

Test [20] concerns the target Peroxisome proliferator-activated receptor delta (Homo sapiens) (UniProt Q03181). The test is described as above. To be noted: HEK293T PPARd-UAS-bla, beta-lactamase FRET ratio, 18 h; series mostly up to 76.7 µM. An outline of the steps: as §1

Values joined by “and” are separate entries in the source; they are usually repeats but may differ in a detail not shown here. Identical values can stand only once. Inconclusive results are not listed. Active and inactive are the calls of the source. Unless noted, calls come from the whole dose curve. Some results are limits rather than exact numbers.

Chain of Peroxisome proliferator-activated receptor delta (Homo sapiens) (Q03181 whole entry, looked up): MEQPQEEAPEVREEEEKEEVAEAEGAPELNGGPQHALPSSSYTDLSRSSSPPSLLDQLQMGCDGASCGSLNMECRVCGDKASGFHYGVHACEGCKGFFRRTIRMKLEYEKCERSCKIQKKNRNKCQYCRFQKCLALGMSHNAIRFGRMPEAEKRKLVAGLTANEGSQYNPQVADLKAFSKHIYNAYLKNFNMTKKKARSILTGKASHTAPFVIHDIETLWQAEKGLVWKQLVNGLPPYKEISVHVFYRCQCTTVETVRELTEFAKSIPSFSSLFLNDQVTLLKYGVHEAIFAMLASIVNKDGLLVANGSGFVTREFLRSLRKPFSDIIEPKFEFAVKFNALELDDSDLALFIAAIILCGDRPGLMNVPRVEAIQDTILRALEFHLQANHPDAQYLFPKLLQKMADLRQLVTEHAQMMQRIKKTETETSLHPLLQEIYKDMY
Chain of Peroxisome proliferator-activated receptor gamma (Homo sapiens) (P37231 whole entry, looked up): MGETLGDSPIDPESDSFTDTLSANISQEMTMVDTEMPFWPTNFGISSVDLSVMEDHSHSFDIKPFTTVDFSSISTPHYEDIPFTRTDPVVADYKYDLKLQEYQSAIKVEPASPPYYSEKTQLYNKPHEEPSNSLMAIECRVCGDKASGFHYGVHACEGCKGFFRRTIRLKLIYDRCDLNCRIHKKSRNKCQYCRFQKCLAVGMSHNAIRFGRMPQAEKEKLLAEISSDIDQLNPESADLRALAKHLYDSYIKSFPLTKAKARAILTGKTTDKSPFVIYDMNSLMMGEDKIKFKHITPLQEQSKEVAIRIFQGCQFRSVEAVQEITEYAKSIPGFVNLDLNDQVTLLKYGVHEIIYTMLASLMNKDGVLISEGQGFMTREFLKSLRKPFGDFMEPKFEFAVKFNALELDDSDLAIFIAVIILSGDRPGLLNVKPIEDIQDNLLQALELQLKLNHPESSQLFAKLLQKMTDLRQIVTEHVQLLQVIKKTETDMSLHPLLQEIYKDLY
Chain of Estrogen receptor (Homo sapiens) (P03372 whole entry, looked up): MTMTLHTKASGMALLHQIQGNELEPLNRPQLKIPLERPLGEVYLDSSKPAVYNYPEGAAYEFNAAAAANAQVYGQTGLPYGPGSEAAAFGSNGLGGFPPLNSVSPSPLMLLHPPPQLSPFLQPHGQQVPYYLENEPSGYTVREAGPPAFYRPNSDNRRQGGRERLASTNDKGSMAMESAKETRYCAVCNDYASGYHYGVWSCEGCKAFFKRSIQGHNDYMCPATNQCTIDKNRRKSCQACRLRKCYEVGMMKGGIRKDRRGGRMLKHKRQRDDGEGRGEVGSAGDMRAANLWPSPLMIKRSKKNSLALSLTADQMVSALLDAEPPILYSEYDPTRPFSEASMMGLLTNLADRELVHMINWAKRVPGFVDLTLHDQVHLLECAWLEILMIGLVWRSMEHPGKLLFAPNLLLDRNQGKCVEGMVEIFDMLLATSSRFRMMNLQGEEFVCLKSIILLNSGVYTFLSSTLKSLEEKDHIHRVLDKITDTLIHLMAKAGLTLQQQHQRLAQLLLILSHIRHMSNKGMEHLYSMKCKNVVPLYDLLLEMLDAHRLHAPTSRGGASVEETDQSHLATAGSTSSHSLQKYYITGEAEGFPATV
Chain of Thyroid hormone receptor beta (Homo sapiens) (P10828 whole entry, looked up): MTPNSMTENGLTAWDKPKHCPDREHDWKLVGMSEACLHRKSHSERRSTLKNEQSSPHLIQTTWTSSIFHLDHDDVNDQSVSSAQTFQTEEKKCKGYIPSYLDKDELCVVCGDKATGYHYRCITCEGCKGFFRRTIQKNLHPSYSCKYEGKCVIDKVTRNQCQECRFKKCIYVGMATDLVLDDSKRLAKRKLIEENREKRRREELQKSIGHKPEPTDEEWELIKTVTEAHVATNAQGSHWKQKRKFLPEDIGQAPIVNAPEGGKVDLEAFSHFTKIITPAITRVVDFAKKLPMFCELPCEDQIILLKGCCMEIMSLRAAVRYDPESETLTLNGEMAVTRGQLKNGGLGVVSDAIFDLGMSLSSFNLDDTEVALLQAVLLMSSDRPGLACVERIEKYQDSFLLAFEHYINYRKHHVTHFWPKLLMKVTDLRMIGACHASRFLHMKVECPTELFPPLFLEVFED
Chain of Glucocorticoid receptor (Homo sapiens) (P04150 whole entry, looked up): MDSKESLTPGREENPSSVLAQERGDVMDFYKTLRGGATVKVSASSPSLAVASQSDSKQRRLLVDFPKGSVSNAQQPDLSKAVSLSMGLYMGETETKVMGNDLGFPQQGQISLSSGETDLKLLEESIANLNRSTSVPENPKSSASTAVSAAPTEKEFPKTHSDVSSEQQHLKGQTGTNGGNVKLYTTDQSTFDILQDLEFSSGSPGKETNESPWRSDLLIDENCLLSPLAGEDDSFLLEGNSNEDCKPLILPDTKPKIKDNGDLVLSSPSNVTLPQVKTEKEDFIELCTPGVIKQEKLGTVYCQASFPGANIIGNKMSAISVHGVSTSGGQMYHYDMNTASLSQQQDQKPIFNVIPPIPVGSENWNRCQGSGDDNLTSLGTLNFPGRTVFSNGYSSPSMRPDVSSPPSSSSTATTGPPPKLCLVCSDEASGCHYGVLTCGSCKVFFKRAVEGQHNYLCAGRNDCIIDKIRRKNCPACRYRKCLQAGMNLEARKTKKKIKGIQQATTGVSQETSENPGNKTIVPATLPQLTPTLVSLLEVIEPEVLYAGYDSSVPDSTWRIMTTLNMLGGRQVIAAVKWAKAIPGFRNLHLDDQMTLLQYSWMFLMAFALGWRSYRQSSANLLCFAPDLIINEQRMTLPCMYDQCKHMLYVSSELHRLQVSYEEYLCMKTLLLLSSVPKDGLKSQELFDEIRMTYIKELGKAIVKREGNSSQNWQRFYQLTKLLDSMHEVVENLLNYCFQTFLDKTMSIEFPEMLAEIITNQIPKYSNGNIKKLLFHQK
Chain of Vitamin D3 receptor (Homo sapiens) (P11473 whole entry, looked up): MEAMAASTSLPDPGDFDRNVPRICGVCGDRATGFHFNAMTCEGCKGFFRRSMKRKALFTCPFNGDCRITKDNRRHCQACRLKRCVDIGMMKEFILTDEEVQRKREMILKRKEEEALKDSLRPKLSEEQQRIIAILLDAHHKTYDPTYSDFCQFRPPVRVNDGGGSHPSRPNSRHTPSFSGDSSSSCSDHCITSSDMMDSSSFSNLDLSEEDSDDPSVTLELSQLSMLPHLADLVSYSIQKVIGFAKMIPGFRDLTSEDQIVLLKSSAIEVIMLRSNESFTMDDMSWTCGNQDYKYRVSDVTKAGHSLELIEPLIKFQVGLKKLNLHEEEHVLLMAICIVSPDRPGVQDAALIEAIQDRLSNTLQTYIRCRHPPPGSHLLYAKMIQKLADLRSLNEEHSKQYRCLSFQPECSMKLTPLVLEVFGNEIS
Chain of Nuclear receptor ROR-gamma (Homo sapiens) (P51449 whole entry, looked up): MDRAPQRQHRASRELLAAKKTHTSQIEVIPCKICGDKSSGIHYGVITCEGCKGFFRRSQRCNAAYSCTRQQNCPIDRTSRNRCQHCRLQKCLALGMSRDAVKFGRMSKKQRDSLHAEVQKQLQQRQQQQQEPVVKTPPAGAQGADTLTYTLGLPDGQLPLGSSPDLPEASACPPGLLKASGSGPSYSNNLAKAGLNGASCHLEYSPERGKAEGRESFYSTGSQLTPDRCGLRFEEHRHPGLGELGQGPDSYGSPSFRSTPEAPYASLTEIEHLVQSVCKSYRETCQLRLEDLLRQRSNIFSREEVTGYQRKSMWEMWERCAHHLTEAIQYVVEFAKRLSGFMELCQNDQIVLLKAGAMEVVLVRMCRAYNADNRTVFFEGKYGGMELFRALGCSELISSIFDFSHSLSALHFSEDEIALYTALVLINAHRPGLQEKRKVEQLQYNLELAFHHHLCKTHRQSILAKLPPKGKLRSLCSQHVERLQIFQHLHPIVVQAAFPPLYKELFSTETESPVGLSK

Turning to `O=C(O)CCl`, the Potency in [1] is > 92 µM (inactive); in test [7] it was 42.2 µM (active). Besides, the Potency result in test [2], in test [4], in test [8], in test [9], in [10] and in test [11] was “inactive” each time. In addition, the activation in test [3] is 1.7% (inactive). In addition, the result in test [5] was inactive. Further, in test [6], the activity change % (negative = inhibition) was -0.364% (inactive).
On to `Nc1ccc([N+](=O)[O-])cc1[N+](=O)[O-]`, for which the Potency in [1] was > 92 µM (inactive); in test [12], 10 µM (active); in test [2], 20 µM (active); in test [8] it was 18.8 µM (active). Also, the call in test [13], in test [16], in test [17] and in test [5] was inactive. For the same molecule, the Potency result in test [14], in test [15], in [4] and in test [11] was “inactive” throughout. Moreover, the activity change % (negative = inhibition) in [6] was 0.221% (inactive). In addition, the activation in test [18] was -1.37% (inactive).
Consider `CC(C)(Cl)Cl`, for which the Potency in [1] is > 92 µM (inactive). Besides, the Potency entry in [2], in [4], in test [7], in [8], in test [9] and in test [11] was “inactive” in each case. Also, the result in test [17], in test [20] and in test [5] was inactive. Also, the max response in test [19] was -19.4%. Besides, the activity change % (negative = inhibition) in [6] was -3.24% (inactive). The activation in [18] is 0.397% (inactive).
As for `CCCCNC(=O)n1c(NC(=O)OC)nc2ccccc21`, the Potency in test [1] was > 92 µM (inactive); in test [2], 5.01 µM (active). The Potency result in test [14], in test [15], in [7], in test [8], in test [9] and in test [10] was “inactive” in each case. In addition, the activation in test [3] is -10.9% (inactive); in test [18], -0.565% (inactive) and 0.0154% (inactive). Moreover, the result in test [5] was inactive. The activity change % (negative = inhibition) in test [6] was -13.8% (inactive) and -24% (inactive).
Take `Nc1ccc(-c2ccc(N)cc2)cc1`: in test [1], the Potency is > 92 µM (inactive). Moreover, the Potency entry in test [12], in [14], in [15], in test [4], in [7] and in test [10] was “inactive” in each case. Also, in test [11], the Potency entry is “inactive”. Also, the outcome in test [13], in test [16] and in [5] was inactive. In addition, the activation in test [3] was -6.73% (inactive). In addition, in [6], the activity change % (negative = inhibition) was 12.4% (inactive).
With `CCCCOC(=O)c1ccccc1N`, the Potency in test [1] is > 92 µM (inactive). In addition, the Potency entry in test [12], in test [9], in test [10] and in test [11] was “inactive” throughout. Besides, the molecule was called inactive in [13], in test [17], in test [20] and in [5]. Moreover, the activation is -1.38% (inactive) in [3] and -0.998% (inactive) in [18]. Also, in [19], the max response is -36.1%.
As to `C=C(Cl)CSC(=S)N(CC)CC`, the Potency in [1] is > 92 µM (inactive). Also, the activity change, negative = cytotoxicity in test [12] was -85.8% (active). The Potency entry in test [2], in [4], in [8], in test [9], in [10] and in [11] was “inactive” each time. Further, the outcome in test [13], in test [17], in test [20] and in test [5] was inactive. Moreover, the max response in [19] is -17.2%. Besides, the activity change % (negative = inhibition) in test [6] was 0.68% (inactive). In test [18], the activation was -0.634% (inactive).
Consider `Nc1cccc(Cl)c1`, for which the Potency in test [1] is > 92 µM (inactive). Besides, the Potency result in [2], in test [14], in test [15], in [7], in test [8] and in test [9] was “inactive” in each case. In test [11], the Potency result was “inactive”. The molecule was classed as inactive in test [13], in [17], in test [20] and in test [5]. Moreover, the max response in [19] came out at 30.4%. Besides, the activity change % (negative = inhibition) in [6] is 2.78% (inactive). For the same molecule, in test [18], the activation was -1.07% (inactive).
